These results are taken from PubChem BioAssay AID624296 (National Center for Advancing Translational Sciences (NCATS), 2012).

“And” between values parts separate entries of the source, which are not always exact repeats. Equal entries are not always repeated. Screen size: about 350,000 compounds; about 9,900 (2.8%) were called active. Entries that show only a call come without a potency. Inconclusive results (about 15%) are left out. Calls follow the shape of the dose curve; as a rule, active = well fitted activation curve with a large enough effect; inconclusive = small, poorly fitted or top-dose-only effect; inactive = no such curve, though single readings can be large or run the other way. Only a selection was taken, and actives are over-represented in it overall. The source holds several records for some structures; these can differ, active in one and inactive in another.
Potency is read from the fitted curve at half-maximal effect.

A short description of this assay: A quantitative high throughput screen for small molecules that induce DNA re-replication in MCF 10a normal breast cells. Also: nearly all actives have a fitted effect of over 50% in size. The note with it: MCF 10A DNA re-replication, Hoechst nuclear intensity, 48 h; series mostly up to 46.1 µM.
In the case of `CC(=NNC(=O)c1ccc2nc[nH]c2c1)c1ccc(Br)cc1`, the Potency entry is “inactive”.

Turning to `COc1ccc(Cc2nc3ccc(C(=O)NCC4CCOCC4)cc3o2)cc1OC`, the Potency result was “inactive”.

Consider `CCN(C(=O)COC(=O)CCOc1cccc(C)c1)c1c(N)n(Cc2ccccc2)c(=O)[nH]c1=O`, for which the Potency entry was “inactive”.

As for `O=C(Nc1ccc(S(=O)(=O)N2CCOCC2)cc1)C1CCN(S(=O)(=O)c2ccc(Cl)cc2)CC1`, the Potency result was “inactive”.

In the case of `O=c1oc2ccccc2cc1-c1csc(Nc2ccc(O)cc2)n1`, the Potency was 14.6 µM (active).

Turning to `O=C(NCC1CCCO1)c1cc(-c2ccccc2)nc2ccccc12` (centres undefined), the Potency entry is “inactive”.

Consider `CC(=O)Nc1ccc(S(=O)(=O)NCC(=O)OCC(=O)c2ccc[nH]2)cc1`, for which the Potency entry was “inactive”.

For `O=C(COC(=O)c1ccccc1)c1ccc2c(c1)OCCO2`, the Potency entry is “inactive”.

As for `COc1ccc(CN(C)C(=O)c2cc(-c3ccc(C)cc3C)nc3ccccc23)c(OC)c1OC`, the Potency is 23.1 µM (active).

On to `O=C(O)CC1=C(Nc2ccccc2)C(=O)N(c2ccccc2)C1c1ccc(Cl)cc1` (centres undefined), for which the Potency result was “inactive”.

Regarding `Cc1ccc(C(CC(=O)O)NC(=O)c2ccc(S(=O)(=O)N3CCCC3)cc2)cc1` (centres undefined), the Potency entry is “inactive”.

As to `COc1cc2c(cc1CNC[C@H]1O[C@@H](n3cnc(C(N)=O)n3)[C@H](O)[C@@H]1O)OCO2`, the Potency entry was “inactive”.

On to `Cc1nc(-c2ccc(F)cc2)c(CC(=O)N(C)CC(=O)Nc2c(C)cccc2C)s1`, for which the Potency entry is “inactive”.

As to `O=C(CC(Cc1ccccc1)C(=O)O)NCCc1ccc2c(c1)OCO2` (centres undefined), the Potency result was “inactive”.

In the case of `O=C(CCn1c(=O)[nH]c2ccccc2c1=O)NCCCN1CCN(c2cccc(Cl)c2)CC1`, the Potency result was “inactive”.

As for `Cn1c(CNC(=O)c2ccco2)nnc1SCC(=O)N1CCN(c2ccccc2)CC1`, the Potency result is “inactive”.

In the case of `CC1CCCC(NC(=O)c2cc(-c3ccncc3)nc3ccccc23)C1C` (centres undefined), the Potency result is “inactive”.

Consider `CCN1CCN(C(=O)c2ccccc2N(C)S(=O)(=O)c2ccc(C)cc2)CC1`, for which the Potency result was “inactive”.

As to `CCOC(=O)c1c(-c2ccccc2)csc1NC(=S)NC(=O)c1ccccc1`, the Potency result was “inactive”.

Regarding `CC(=O)N/N=C/c1cc2c(cc1[N+](=O)[O-])OCO2`, the Potency entry is “inactive”.

For the molecule `CC(=O)N1CCc2ccc(N)cc21`, the Potency result is “inactive”.

Turning to `N#CCc1c[nH]c2ccc([N+](=O)[O-])cc12`, the Potency result was “inactive”.

With `Cc1ccc2nc(Nc3ccccc3)cc(C)c2c1`, the Potency result is “inactive”.

As to `O=S(=O)(NCCc1ccc(F)cc1)c1cccc2cccnc12`, the Potency result was “inactive”.

As for `Cc1ccc(OCC(=O)Nc2ccc(NC(=O)c3cccs3)cc2)c(C)c1`, the Potency is 20.6 µM (active).

With `COc1ccccc1C(CNC(=O)c1cccc(S(=O)(=O)Nc2ccc(F)cc2)c1)N(C)C` (centres undefined), the Potency entry is “inactive”.

With `COc1ccc(CNC(=O)C[C@H]2C[C@H](C(=O)N3CCOCC3)[C@@]3(C)c4[nH]c5cc(CCC(=O)N(C)C)ccc5c4CCN3C2=O)cc1OC`, the Potency result was “inactive”.

For `Cc1csc(NC(=O)C2CCN(S(=O)(=O)c3ccccc3)CC2)n1`, the Potency entry was “inactive”.

Regarding `CCN(C(=O)COC(=O)CCC(=O)c1cccs1)C1CCCCC1`, the Potency entry was “inactive”.

Regarding `COc1ccccc1N1CCN(C(=O)C2Cc3ccccc3CN2C(=O)c2ccco2)CC1` (centres undefined), the Potency entry is “inactive”.

Regarding `COc1ccc(-n2nc3c(N4CCC(C(=O)NCc5ccccc5)CC4)nnc(C)c3c2C)cc1`, the Potency result was “inactive”.

As for `CCOc1cc(NC(=O)c2ccccn2)c(OCC)cc1NC(=O)c1ccc(OC)cc1`, the Potency was 3.26 µM (active).

On to `Cc1nc(N)nc(Cl)c1CCC1OCCO1`, for which the Potency entry is “inactive”.

As to `Fc1ccc2cnc(-c3ccccc3)cc2c1`, the Potency entry is “inactive”.

`Cc1[nH][nH]c(=O)c1C(c1ccc(-c2ccc(Cl)cc2)o1)c1c(C)[nH][nH]c1=O`: the Potency was 20.6 µM (active).

For `O=C(COC(=O)c1n[nH]c2ccccc12)Nc1ccccc1Br`, the Potency entry was “inactive”.

In the case of `S=C(Nc1ccccc1)Nc1ccc2ccccc2c1`, the Potency entry was “inactive”.

As to `Cc1ccc(S(=O)(=O)Nc2nc(C)cc(N/N=C/c3ccc(O)cc3)n2)cc1`, the Potency result was “inactive”.

For `CCN(C[C@H]1N[C@@](CC)(C(=O)OC)[C@H]2C(=O)N(C)C(=O)[C@@H]12)C(=O)Nc1ccc(F)cc1`, the Potency result was “inactive”.

Regarding `Nc1cc(N)nc(SCC(=O)Nc2cccc(S(=O)(=O)N3CCCCC3)c2)n1`, the Potency result is “inactive”.

On to `CCCNC(=S)NC1CC2CCCC(C1)N2CC(C)C` (centres undefined), for which the Potency was 14.6 µM (active).

For the molecule `CCN(CC)c1ccc(/C=N/Nc2nc(C)cc(C)n2)c(O)c1`, the Potency is 18.4 µM (active).

For the molecule `CCN([C@H](CO)C(C)C)S(=O)(=O)c1ccccc1Br`, the Potency entry was “inactive”.

With `CCNc1nc(-c2cc3ccccc3o2)cs1`, the Potency entry was “inactive”.

For `O=C(CN1C(=O)COc2ccccc21)Nc1ccc(F)cc1`, the Potency was 20.6 µM (active).

With `O=C(C[C@H]1C/C=C\C[C@@H](NC(=O)OCC2c3ccccc3-c3ccccc32)C(=O)O[C@@H](c2ccccc2)CNC1=O)N[C@H](CO)Cc1ccccc1`, the Potency was 10.3 µM (active).

With `COc1ccc(Cn2cc(CN3CCS(=O)(=O)N(Cc4ccc(-c5cccc(Cl)c5)cc4)C(C)C3=O)nn2)cc1` (centres undefined), the Potency result was “inactive”.

`CCOc1ccc(S(=O)(=O)N2CCN(C(=O)c3oc4ccccc4c3C)CC2)cc1`: the Potency entry was “inactive”.

Regarding `CCOC(=O)C1=C(C)Nc2sc(C(=O)c3ccc(Br)cc3)c(N)c2C1c1ccc(C(=O)OC)cc1` (centres undefined), the Potency is 2.91 µM (active).

With `CC1CCc2c(sc3nc4n(c(=O)c23)CCS4)C1` (centres undefined), the Potency result is “inactive”.

On to `CCCNC(=S)N1CCCC(c2nc3ccccc3[nH]2)C1` (centres undefined), for which the Potency entry was “inactive”.

As to `COc1cc(NC(=O)c2cccnc2SC)cc(OC)c1`, the Potency entry is “inactive”.

As to `O=C(N/N=C/c1coc2ccccc2c1=O)c1cc2ccccc2o1`, the Potency result is “inactive”.

As to `COc1ccc(OCc2cn3c(C)cc(C)nc3n2)cc1`, the Potency entry is “inactive”.

With `Cc1cc(/C=N/NC(=O)c2cccnc2)c(C)n1CC(C)C`, the Potency result was “inactive”.

Consider `O=C(COC(=O)COc1ccccc1F)Nc1cccc(S(=O)(=O)N2CCCCC2)c1`, for which the Potency result is “inactive”.

As to `COc1ccc(C2CC(=O)Nc3cc(C)c(C)cc32)c(OC)c1OC` (centres undefined), the Potency entry was “inactive”.

On to `CC(=O)Oc1ccccc1C1=NN(C(C)=O)C(c2ccccc2)C1` (centres undefined), for which the Potency result is “inactive”.

As to `CCC1(C)Cc2c(sc3nc(SC)[nH]c(=O)c23)CO1` (centres undefined), the Potency result is “inactive”.

On to `O=C(CC1NCCNC1=O)Nc1ccc(Oc2ccccc2)cc1` (centres undefined), for which the Potency result was “inactive”.

On to `CCOC(=O)c1sc(NC(=O)COc2ncnc3ccccc23)c(C(=O)OCC)c1C`, for which the Potency entry was “inactive”.

With `CC(OC(=O)CN1C(=O)COc2ccccc21)C(=O)NCc1ccc(F)cc1` (centres undefined), the Potency entry was “inactive”.

Regarding `CCn1c(SCC(=O)Nc2nccs2)nnc1-c1ccco1`, the Potency entry was “inactive”.

For `COC(=O)Cc1csc(/N=C/c2c(O)n(-c3cccc(C(F)(F)F)c3)c(=O)c3ccccc23)n1`, the Potency entry is “inactive and 3.26 µM (active)”.

For the molecule `O=C(COC(=O)c1cccnc1Cl)NC(=O)NC1CCCCC1`, the Potency result is “inactive”.

For the molecule `Cc1ccc(-c2nn(-c3ccccc3)cc2/C=C/C(=O)Nc2cccc(S(N)(=O)=O)c2)cc1`, the Potency was 13 µM (active).

Turning to `CCOC(=O)c1c(-c2ccccc2)oc2ccc(OCC(N)=O)cc12`, the Potency entry was “inactive”.

Turning to `CCC(C)C(N=C1NS(=O)(=O)c2ccccc21)C(=O)N1CCC(C)CC1` (centres undefined), the Potency result is “inactive”.

Turning to `C/C(=N\Nc1ccc(Cl)nn1)c1ccccc1O`, the Potency result was “inactive”.

In the case of `COc1cc2c(cc1OC)CN(C(=O)c1cc(=O)c3ccccc3o1)CC2`, the Potency was 10.3 µM (active).

Regarding `O=[N+]([O-])c1cc2ccccc2nc1-c1ccccc1`, the Potency entry was “inactive”.

As to `O=C1NN(c2ccccc2)C(=O)/C1=C/c1ccc(-c2cccc(C(=O)O)c2)o1`, the Potency entry was “inactive”.

Regarding `N#Cc1nc(COc2ccc(-c3ccccc3)cc2)oc1NCc1cccnc1`, the Potency is 7.94 µM (active).

In the case of `Cc1ccsc1C(=O)NC1CCCCC1C` (centres undefined), the Potency result was “inactive”.

For the molecule `O=C(NN=Cc1ccccc1)c1ccccc1`, the Potency entry is “inactive”.

Consider `O=C(COC(=O)Cc1ccc([N+](=O)[O-])cc1)NC1CCCCCC1`, for which the Potency entry was “inactive”.

`O=C(CN1CCN(C2CCS(=O)(=O)C2)CC1)N1N=C(c2ccc(Cl)cc2)CC1c1ccco1` (centres undefined): the Potency result was “inactive”.

Take `O=C(O)CCn1cc(/C=C/C(=O)c2ccc(Cl)cc2)c(-c2cccc(Br)c2)n1`: the Potency is 4.11 µM (active).

Consider `O=C(c1cc2ccccc2o1)N1CCN(S(=O)(=O)c2ccc(Cl)s2)CC1`, for which the Potency result was “inactive”.

As to `CCCCN(C(=O)C(CCSC)N1C(=O)c2ccccc2C1=O)c1c(N)n(CCC)c(=O)[nH]c1=O` (centres undefined), the Potency entry is “inactive”.

`N#Cc1ccc(Oc2ccc(C(F)(F)F)cc2NC(=O)c2ccc(F)cc2)cc1`: the Potency result was “inactive”.

`CC(C)CC(=O)Nc1ccc(Cc2ccncc2)cc1`: the Potency entry is “inactive”.

Take `Cc1ccc(S(=O)(=O)c2c(COC(=O)c3cccc(Cl)c3)c(-c3ccccc3)nn2C)cc1`: the Potency result was “inactive”.

For `CCCOc1ccc(C(=O)C(CCC(CNCC)C(=O)c2ccc(OCCC)cc2)CNCC)cc1` (centres undefined), the Potency was 25.9 µM (active).

Take `CC(C)OC(=O)c1ccc(NCc2cc(O)ccc2O)cc1Cl`: the Potency was 1.64 µM (active).

With `O=C(NCc1cccnc1)c1cn(-c2ccccc2)nc1-c1cccs1`, the Potency entry is “inactive”.

`CCn1nnc2cc(C(=O)Nc3ccc(C(=O)OC(C)C)cc3)ccc21`: the Potency entry is “inactive”.

Regarding `Cc1cccc(NC(=O)c2sc(-c3ccccc3)nc2-c2ccc([N+](=O)[O-])cc2)c1`, the Potency result was “inactive”.

For `NC(=O)C1=C[C@@H](c2ccc3c(c2)OCO3)C[C@@H](OCCCCO)O1`, the Potency result is “inactive”.

On to `CC(C)COc1ccc(C(=O)NNC(=O)CCC(=O)c2cccs2)cc1`, for which the Potency result was “inactive”.

For `O=[N+]([O-])c1cccc(/C([O-])=C(/C(=S)Nc2ccccc2F)[n+]2ccccc2)c1`, the Potency entry is “inactive”.

For the molecule `COc1cc(/C=N/NC(=O)c2cc(-c3ccccc3C)nc3ccccc23)cc(OC)c1O`, the Potency result was “inactive”.

Regarding `O=C(COC(=O)/C=C/c1cccc(Cl)c1)NCc1cccs1`, the Potency result is “inactive”.

For the molecule `O=C(CCN1CCc2ccccc2C(O)(c2ccccc2)C1)c1ccc2c(c1)OCCO2` (centres undefined), the Potency is 6.51 µM (active).

Take `O=C(Cc1cccc2ccccc12)Nc1ccc2oc(-c3ccccc3)nc2c1`: the Potency entry is “inactive”.

In the case of `CCOC(=O)[C@@H]1[C@H]2COc3ccc(Br)cc3[C@H]2N2C(=O)N(c3ccc(C)cc3)C(=O)[C@@]12C`, the Potency entry is “inactive”.

With `O=C(N/N=C/c1ccc([N+](=O)[O-])cc1)c1c[nH]c2ccccc12`, the Potency result is “inactive”.

As for `NNC(=O)c1oc2nc(-c3ccccc3)cc(-c3ccco3)c2c1N`, the Potency was 20.6 µM (active).

Turning to `Cc1cccc(C(=O)NCC(=O)OCC(=O)N2CC3(C)CC2CC(C)(C)C3)c1` (centres undefined), the Potency entry is “inactive”.
